{"source": "PubChem BioAssay (EPA / NIEHS)", "note": "Several values for one entry are separate records, joined by “and”; a condition that tells them apart may be missing. Identical values can stand only once. Activity calls are given as the source filed them. Rule for the calls: active = hit-call score of the fitted dose curve at least 0.9, where 1 is the maximum; inactive = score below 0.9."}
{"read-out": "Interleukin-1 alpha (IL1a), IL1A (gene 3552)", "experiment": "BSK_KF3CT_IL1a: BioMAP Diversity Plus: KF3CT Assay for Interleukin-1 alpha (IL1a) Biomarker Activity (AID 2283070)", "conditions": "primary human keratinocytes with fibroblasts; actives raise or lower the signal", "experimental": "BSK_KF3CT is a cell-based, multiplexed-readout assay that uses keratinocytes and foreskin fibroblasts, a human skin primary cell co-culture, with measurements taken at 24 hours after chemical dosing in a 96-well plate.BSK_KF3CT_IL1a is an assay component measured in the BSK_KF3CT assay. It measures IL-1a antibody related to regulation of gene expression using ELISA technology.Data from the assay component BSK_KF3CT_IL1a was analyzed into 1 assay endpoint. This assay endpoint, BSK_KF3CT_IL1a, was analyzed with bidirectional fitting relative to DMSO as the negative control and baseline of activity. Using a type of binding reporter, gain or loss-of-signal activity can be used to understand changes in the signaling as they relate to the gene IL1A. Furthermore, this assay endpoint can be referred to as a primary readout, because this assay has produced multiple assay endpoints where this one serves a signaling function. To generalize the intended target to other relatable targets, this assay endpoint is annotated to the cytokine intended target family, where the subfamily is interleukins.\nThe levels of cell surface (or secreted, indicated by the prefix \"s\") biomarker endpoints were measured by ELISA. Overt cytotoxicity to cells in confluent adherent cultures (all systems other than the BT system) was assessed by measuring total protein levels using sulforhodamine B (SRB) staining in parallel cultures at the time of biomarker measurements, indicated as SRB endpoints. For proliferation assays for adherent cell types, individual cell types are cultured at sub-confluence and relative cell numbers quantified by SRB staining at time points optimized for each system (48 h: 3C and CASM3C systems; 72 h: BT and HDF3CGF systems; 96 h: SAg system). SRB was performed by staining cells with 0.1% SRB after fixation with 10% TCA and reading wells at 560 nm.Viability and proliferation of PBMC (T cells) was quantified by Alamar Blue reduction for the SAg and BT systems. For PBMC viability (referred to as PBMC Cytotoxicity within the assay endpoint names), cells were plated (75,000/well in a 96-well plate) and then chemical samples added for 1 h before addition of activators, SEB and TSST-1 (20 ng/mL final concentration each). Cells were incubated for 90 h. Then, Alamar Blue (20 uL/well) (Invitrogen, Cat DAL1100) was added for 6 h, and the plates were read with a fluorescence microplate reader at 546/580 nm (excitation/emission). For PBMC proliferation, cells were plated and activated as above but incubated for only 16 h prior to addition of Alamar Blue. Plates were read after 6 h."}
{"smiles": "O=C(Cl)C(F)(F)C(F)(F)C(F)(F)C(F)(F)C(F)(F)C(F)(F)C(F)(F)C(F)(F)F", "outcome": "inactive"}
{"smiles": "O=P(O)(O)OCCC(F)(F)C(F)(F)C(F)(F)C(F)(F)C(F)(F)C(F)(F)F", "outcome": "inactive"}
{"smiles": "CCCCCCCOC(=O)c1ccccc1C(=O)OCCCCCCC", "outcome": "inactive"}
{"smiles": "OCCCC(F)(F)C(F)(F)C(F)(F)C(F)(F)C(F)(F)C(F)(F)C(F)(F)F", "AC50": "24 µM (active) and 43.8 µM (active)"}
{"smiles": "C=CC(F)(F)C(F)(F)C(F)(F)C(F)(F)C(F)(F)C(F)(F)C(F)(F)C(F)(F)C=C", "outcome": "inactive"}
{"smiles": "FC(F)(F)C(F)(F)C(F)(F)C(F)(F)C(F)(F)CCI", "outcome": "inactive"}
{"smiles": "CCc1c(Br)c(Br)c(Br)c(Br)c1Br", "outcome": "inactive"}
{"smiles": "O=C(O)C(F)(F)C(F)(F)F", "outcome": "inactive"}
{"smiles": "O=C(O)C(F)(F)C(F)(F)C(F)(F)F", "outcome": "inactive"}
{"smiles": "CS(C)(=O)=O", "outcome": "inactive"}
{"smiles": "FC(F)(F)C(F)(F)C(F)(F)N(C(F)(F)C(F)(F)C(F)(F)F)C(F)(F)C(F)(F)C(F)(F)F", "outcome": "inactive"}
{"smiles": "O=C(O)C(F)(F)C(F)(F)C(F)(F)C(F)(F)C(F)(F)C(F)(F)C(F)(F)C(F)(F)C(F)(F)C(F)(F)C(F)(F)C(F)(F)C(F)(F)F", "outcome": "inactive"}
{"smiles": "CO[Si](OC)(c1ccccc1)c1ccccc1", "outcome": "inactive"}
{"smiles": "O=C(O)C(F)(OC(F)(F)C(F)(OC(F)(F)C(F)(OC(F)(F)C(F)(F)C(F)(F)F)C(F)(F)F)C(F)(F)F)C(F)(F)F", "note": "(stereo not given)", "outcome": "inactive"}
{"smiles": "C=C(C)C(=O)OCCC(F)(F)C(F)(F)C(F)(F)C(F)(F)C(F)(C(F)(F)F)C(F)(F)F", "outcome": "inactive"}
{"smiles": "O=C(O)C(F)(F)C(F)(F)C(F)(F)C(F)(F)C(F)(F)C(F)(F)C(F)(F)C(F)(F)C(F)(F)C(F)F", "AC50": "48.7 µM (active) and 46.1 µM (active)"}
{"smiles": "Oc1ccc(Nc2ccccc2)cc1", "AC50": "5.84 µM (active)"}
{"smiles": "O=S(=O)(O)C(F)(F)C(F)(F)C(F)(F)C(F)(F)C(F)(F)C(F)(F)C(F)(F)F", "outcome": "inactive"}
{"smiles": "OCC(F)(F)C(F)(F)C(F)(F)C(F)F", "outcome": "inactive"}
{"smiles": "CCCCC(CC)COP(=O)(O)OCC(CC)CCCC", "note": "(stereo not given)", "outcome": "inactive"}
{"smiles": "FC(F)(I)C(F)(F)C(F)(F)C(F)(F)I", "AC50": "53.2 µM (active) and 47.2 µM (active) and 47.7 µM (active)"}
{"smiles": "FC(F)(F)C(F)(F)C(F)(F)C(F)(F)C(F)(F)C(F)(F)C(F)(F)Br", "outcome": "inactive"}
{"smiles": "O[Si](c1ccccc1)(c1ccccc1)c1ccccc1", "outcome": "inactive"}
{"smiles": "FC(F)(F)C(F)(F)C(F)(F)C(F)(F)C(F)(F)C(F)(F)C(F)(F)C(F)(F)CCS", "outcome": "inactive"}
{"smiles": "O=C(O)C(F)(F)C(F)(F)C(F)F", "outcome": "inactive"}
{"smiles": "OCCCC(F)(F)C(F)(F)C(F)(F)F", "outcome": "inactive"}
{"smiles": "FC(F)(Br)C(F)(F)C(F)(F)C(F)(F)C(F)(F)C(F)(F)Br", "outcome": "inactive"}
{"smiles": "CCCCNc1ccccc1", "outcome": "inactive"}
{"smiles": "C=CC(F)(F)C(F)(F)C(F)(F)C(F)(F)C(F)(F)C(F)(F)C(F)(F)C(F)(F)F", "outcome": "inactive"}
{"smiles": "CCCCCCCCCCCCCCCC[N+](C)(C)Cc1ccccc1", "AC50": "3.72 µM (active)"}
{"smiles": "O=C(O)C(F)(F)C(F)(F)C(F)(F)C(F)(F)C(F)(F)C(F)(F)C(F)(F)C(F)(F)Cl", "AC50": "30 µM (active) and 20.5 µM (active)"}
{"smiles": "C#C[C@]1(O)CC[C@H]2[C@@H]3CCc4cc(OC)ccc4[C@H]3CC[C@@]21C", "AC50": "3.97 µM (active)"}
{"smiles": "OCC(F)(F)C(F)(F)C(F)(F)C(F)(F)C(F)(F)C(F)F", "outcome": "inactive"}
{"smiles": "O=C(O)C=C(C(F)(F)F)C(F)(F)F", "outcome": "inactive"}
{"smiles": "NC(=O)C(F)(F)C(F)(F)C(F)(F)C(F)(F)F", "outcome": "inactive"}
{"smiles": "O=C(O)C(F)(F)C(F)(F)OC(F)(F)F", "outcome": "inactive"}
{"smiles": "CCN(CC)c1ccc2c(C)cc(=O)oc2c1", "outcome": "inactive"}
{"smiles": "FC(F)(F)C(F)(F)C(F)(F)C(F)(F)C(F)(F)C(F)(F)CCS", "outcome": "inactive"}
{"smiles": "C=CC(=O)OCC(F)(F)C(F)(F)C(F)(F)C(F)(F)COC(=O)C=C", "AC50": "18.6 µM (active) and 48.2 µM (active)"}
{"smiles": "OCC(F)(F)C(F)(F)C(F)(F)F", "outcome": "inactive"}
